# Source: PubChem (National Center for Advancing Translational Sciences (NCATS))
# HPGD block – blocks human HPGD enzyme activity; purified HPGD, NADH fluorescence kinetic, PGE2 substrate; P15428; hit rate 4.3% among 150,000; Potency, µM, without a hit: at the highest dose activity change, negative = inhibition, usual class: inhibitors; also: potency is read from the fitted curve at half-maximal effect
#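 NADH formation kinetics: reaction with 30 uM PGE2 and 1 mM NAD+ (final), 20 nM enzyme, Tris-HCl pH 8 with Tween 20, after 15 min compound preincubation at room temperature. Fluorescence change, last versus first of five reads.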
# ALDH1A1 inh – ALDH1A1 (human) enzyme inhibition; Purified ALDH1A1, NADH fluorescence, propionaldehyde substrate; hit rate 7.3% among 220,000; P00352; AID 1030; Potency, µM (top dose mostly 75.3 µM), for the others: at the top dose activity, negative = inhibition, usual class: inhibitors;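 also: potency is read from the fitted curve at half-maximal effect; plate controls were no enzyme wells and a reference inhibitor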
# Target sequence (P00352 whole entry, looked up): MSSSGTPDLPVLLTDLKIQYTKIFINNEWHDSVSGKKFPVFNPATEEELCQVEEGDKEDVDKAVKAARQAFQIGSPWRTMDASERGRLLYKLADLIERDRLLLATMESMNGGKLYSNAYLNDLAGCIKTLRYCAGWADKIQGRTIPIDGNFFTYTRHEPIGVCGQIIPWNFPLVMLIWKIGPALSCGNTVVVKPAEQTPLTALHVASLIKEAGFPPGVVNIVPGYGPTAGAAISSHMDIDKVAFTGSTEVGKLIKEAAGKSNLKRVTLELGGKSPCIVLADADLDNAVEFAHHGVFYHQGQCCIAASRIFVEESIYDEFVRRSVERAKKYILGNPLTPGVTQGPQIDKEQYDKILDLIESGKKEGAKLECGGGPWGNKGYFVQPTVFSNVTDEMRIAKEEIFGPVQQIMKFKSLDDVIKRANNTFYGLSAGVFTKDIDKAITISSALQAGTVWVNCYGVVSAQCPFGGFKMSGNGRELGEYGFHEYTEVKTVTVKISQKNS
# IMPase inh – cell-permeable inhibitors of inositol monophosphatase (IMPase). CHO-M1 cells, IP1 accumulation, HTRF TR-FRET ratio. inhibition (IP1 accumulation), % at 46.1 µM. 120,000 tested, under 10 active. AID 901; active = well fitted curve in the direction sought with a large enough effect in the signal ratio, not every such curve was filed as active; inconclusive = small, poorly fitted or top-dose-only effect, or a change in a side signal; inactive = no such curve, though single readings can be large or run the other way; the % refers to the signal ratio;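 also: cells stimulated with carbachol in lithium chloride buffer; plate controls were DMSO basal wells for no effect and reference inhibitor wells for full effect; higher means more IMPase inhibition seen as more IP1 and lower FRET ratio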
#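 Elevated IP1 in lysates lowers TR-FRET signal (665/620 ratio and 620 channel reported). Cells were CHO-M1, given carbachol (50 uM as added) plus 50mM LiCl, pH 7.4, 30 min, 37C; compounds titrated up to 46 uM; AC50 by Hill equation.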
# An asterisk follows results filed as active; ? = inconclusive; nt = no result given; [ ] = remark or other dose. A selection: hits, their analogues and other compounds. The true share with any hit is near 9%. Unless noted, calls follow the shape of the dose curve; as a rule, active = well fitted inhibition curve with a large enough effect (not every such curve was filed as active); inconclusive = small, poorly fitted or top-dose-only effect, or another doubt; inactive = no such curve, though single readings can be large or run the other way. Unless noted, % is scaled to controls: 0 for no effect and ±100 for the full control effect.
SMILES,HPGD block,ALDH1A1 inh,IMPase inh
CCOC(=O)c1cnn(-c2ccccc2)c1-n1cccc1C(=O)C(=O)Nc1ccc(OC)cc1,-14%,5%,11
O=C(COc1ccc(Cl)cc1Cl)NNC(=S)NCc1ccco1,nt,2%,nt
COc1ccc(Cl)cc1NC(=O)c1cccnc1,-2%,12%,8
CN(C)S(=O)(=O)N(CC(=O)NCCSCc1cccc(Cl)c1)c1ccccc1,nt,nt,2
N#CC(c1ccc(F)cc1)c1ccc(C(=O)c2ccccc2)cc1 (stereo not given),14µM*,-39%,2
Cc1nnc(NC(=O)c2ccc(C)c(S(=O)(=O)N3CCOCC3)c2)s1,-7%,9%,12
C=C(C)Cn1cnc2cc(C)c(C)cc21,nt,-3%,nt
CC1CN(CC(=O)NN=C(c2ccccc2)c2ccccc2)CC(C)O1 (stereo not given),nt,1%,nt
CCOC(=O)/C=C(\C)N1N=C(c2ccccc2)CC1c1ccccc1 (stereo not given),nt,1µM*,nt
CC(C)N1CCNCC1,nt,8%,nt
COc1ccc(C(=NNc2ccccc2C(=O)O)c2ccc(OC)cc2)cc1,-9%,?,nt
Cc1nn(CC#N)c(=O)n1-c1ccc(F)cc1,-9%,7%,?
Cc1cccc(C(=O)N2CCNC(=O)C2CC(=O)Nc2ccc(F)cc2)c1 (stereo not given),nt,nt,1
C#CCOCCOCCOCCNc1nc(N2CCN(C(=O)[C@H]([C@@H](C)CC)n3cc([C@@H](N)Cc4ccc(O)cc4)nn3)CC2)nc(N2CCN(C(=O)[C@H](CCCCN)n3cc([C@@H](N)CC(C)C)nn3)CC2)n1,nt,-3%,nt
COC(=O)c1cccc(N(C(=O)c2cnccn2)C(C(=O)NCc2ccccc2)c2ccco2)c1 (stereo not given),-8%,-10%,-10
CC1(C)CC(=O)C(C=Nc2ccc3c(c2)OCO3)=C(O)C1,-23%,13µM*,-17
CN1/C(=C/C(=S)NC(=O)C2(C)CC2(Cl)Cl)C(C)(C)c2ccccc21 (stereo not given),nt,4µM*,nt
O=C1c2ccccc2C(=O)N1CCCSc1nc2ccccc2o1,20µM*,?,9
O=C(c1ccco1)N1CCN(CC(O)COc2ccc3oc4ccccc4c3c2)CC1 (stereo not given),-9%,-10%,-8
Cc1ccc(N=Nc2c(O)c3ccccc3[nH]c2=O)c(S(=O)(=O)N(C)C)c1,-1%,14µM*,nt
CC(C)C[C@@H](CC(=O)N[C@H](CC(=O)N[C@@H]1CCNC[C@H]1C(=O)N[C@H](CC(=O)N[C@@H](CCC(=O)O)CC(=O)O)Cc1c[nH]c2ccccc12)C(C)C)NC(=O)[C@@H]1CNCC[C@H]1N,0%,?,nt
Cn1c(=O)c(Sc2ccccc2)c(O)c2ccccc21,nt,25µM*,nt
O=[N+]([O-])c1ccc(N2CCN(Cc3ccccc3)CC2)nc1,nt,20µM*,nt
COc1ccc(C(=O)NNC(=O)CCn2nnc(-c3ccc(Cl)cc3)n2)cc1OC,nt,6%,nt
O=C(CN1CCN(Cc2ccc(Cl)cc2)C1=O)NCCN1CCCC1,3%,-6%,nt
SMILES,HPGD block,ALDH1A1 inh,IMPase inh
Cc1ccc(Cn2nnc3c(=O)[nH]c(C4CCN(S(=O)(=O)c5ccc(C)cc5)CC4)nc32)cc1,-23%,10%,0
COc1ccc(C2c3[nH]c4ccccc4c3CCN2C(=O)c2ccc(=O)n(C)n2)c(F)c1 (stereo not given),nt,-9%,nt
COc1ccc(CCNC(=O)C2CCC(=O)N2CCc2ccccc2)cc1OC (stereo not given),nt,-1%,nt
COc1ccc(S(=O)(=O)N2CCN(C3Cc4ccccc4C3)CC2)cc1,-1%,?,nt
N#CCCn1c(=O)c(CCc2ccccc2)nc2cnc(Oc3cccc(Cl)c3)nc21,0%,10µM*,nt
O=C(O)C1CCC[C@@H]2[C@@H]3CC(CN12)[C@@H]1CCCCN1C3 (stereo not given in full),-3%,3%,nt
O=C(COC(=O)Cc1ccc(S(=O)(=O)N2CCOCC2)s1)Nc1ccc2c(c1)OCO2,-12%,20µM*,5
CN(C)Cc1ccccc1-c1cncnc1Nc1ccncc1,nt,-4%,nt
O=C(NNS(=O)(=O)c1ccccc1Cl)c1nn(-c2ccc(F)cc2)ccc1=O,nt,7%,nt
O=C1CN(C(=O)CSc2nc3cc(Cl)ccc3c(=O)n2Cc2ccccc2)c2ccccc2N1,-17%,7.9µM*,?
CCc1cc[n+](/C(C(=S)Nc2cccc(C)c2)=C(/[O-])c2ccc(C)c([N+](=O)[O-])c2)cc1,-20%,?,23
CC(=O)O[C@@H]1CC[C@]2(C)C(=C[C@@H]([C@@H]3C=C4C[C@@H](OC(C)=O)CC[C@]4(C)C4=C3[C@H]3C[C@@H]5O[C@@]6(CC[C@H](C)CO6)[C@@H](C)[C@@H]5[C@@]3(C)CC4)C3=C2CC[C@@]2(C)[C@H]4[C@@H](C)[C@]5(CC[C@H](C)CO5)O[C@@H]4C[C@H]32)C1,-5%,?,nt
Fc1cccc(Cl)c1Cn1nnc(-c2ccc3c(c2)OCO3)n1,-24%,?,2
COc1ccccc1N(C(=O)c1snc(C(N)=O)c1N)C(C(=O)NC1CCCC1)c1ccco1 (stereo not given),?,?,6
Cc1cccc(-c2noc(CN(C(=O)c3c(-c4ccccc4Cl)noc3C)C(C)C)n2)c1,-12%,8%,5
COc1cccc(-c2nc(NCCN3CCOCC3)c3ccccc3n2)c1,nt,2%,nt
CC(C)CO/N=C1/C[C@@H](O)[C@@H](O)[C@@H]2[C@@H]3C(=O)N(Cc4ccccc4)C(=O)[C@H]3CC[C@@H]12,nt,9%[13.5 µM],nt
COc1ccc(F)cc1CN1CCN(C(=O)CCC(=O)Nc2nnc(C(C)C)s2)CC1,-6%,?,2
Cc1ccccc1N1CCN(CCCN2C(=O)CC(=C(c3ccccc3)c3ccccc3)C2=O)CC1,?,18µM*,-2
CCOc1ccccc1C(=O)NC1CC2CCCC(C1)N2C1CC1 (stereo not given),-5%,-7%,-4
CC(=O)N1CCc2cc(NS(=O)(=O)c3cccs3)ccc21,25µM*,-5%,2
CC(C)CC(=O)N1CCN(Cc2ccccc2[N+](=O)[O-])CC1,nt,0.089µM*,nt
CC(=O)N1CCc2cc(S(=O)(=O)NC(Cc3ccccc3)C(=O)NCCN3CCCCC3C)ccc21 (stereo not given),nt,-15%,nt
Cc1ccc(/C=C/C(=O)Nc2ccc(Oc3ccccc3)cc2)o1,25µM*,24µM*,13
COC(=O)Cn1cc(/C=N/NC(=O)COc2cccc3cccnc23)c2ccccc21,-14%,?,6
SMILES,HPGD block,ALDH1A1 inh,IMPase inh
COc1cc(C2=N/C(=C\c3ccccc3)C(=O)O2)cc(OC)c1OC,-20%,?,nt
Cc1nn(C)c(Sc2ccccc2N)c1[N+](=O)[O-],nt,4µM*,nt
Cc1ccc(-c2nsc(SCC(=O)NCc3ccc4c(c3)OCO4)n2)cc1,-8%,11%,4
COc1ccccc1N1CCN(Cc2ccc(Br)o2)CC1,-9%,13µM*,-2
COc1ccccc1-c1cc(=O)c2cc(O)ccc2o1,16µM*,17%,3
CC1(C)Cc2c(sc(NC(=O)c3ccccc3Cl)c2C(=O)O)CO1,nt,-16%,nt
NC(=O)CS(=O)(=O)c1nc2ccccc2n1Cc1ccccn1,nt,-2%,nt
CCCc1nc(SCc2ccccc2Cl)n[nH]1,13µM*,-4%,-6
CC(=O)c1ccc(N2CCN(CC(=O)Nc3ccc(N4CCOCC4)cc3)CC2)cc1,nt,4%,nt
COCCCNC(=O)CCCCCNS(=O)(=O)c1ccc(Br)cc1,nt,-4%,nt
COC(=O)c1ccccc1NC(=S)NC(=O)c1ccccc1,?,?,1
COc1cc(NC(=O)c2cc3nc(-c4ccccc4)cc(-c4ccccc4)n3n2)cc(OC)c1OC,?,1%,4
COc1cccc(C2C(C#N)=C(N)Oc3cc(C)[nH]c(=O)c32)c1OC (stereo not given),-13%,?,10
COC(=O)c1ccc(NC(=O)CSC2=NCCN2)cc1,-7%,-17%,7
O=C(Cc1ccc2c(c1)CCCC2)Nc1ccc2ccccc2c1,?,22µM*,nt
COc1ccc(-c2noc(CSc3nc4ccccc4c(=O)n3-c3ccc(C)cc3)n2)cc1,-6%,-1%,4
CC1=C([N+](=O)[O-])C(c2ccccc2)C2=C(N1)c1ccccc1C2=O (stereo not given),22µM*,?,3
CC(=O)Oc1ccc(C2OC(=O)c3ccccc3N2C(C)=O)cc1 (stereo not given),-6%,-11%,-11
CCc1nnc(NC(=O)CSc2ccc(-c3nc4ccc(C)cc4[nH]3)cn2)s1,nt,?,-9
